# Data reported in PubChem BioAssay AID504454 (NMMLSC, 2011).
# The campaign covered roughly 340,000 compounds. About 1,400 (0.41%) were called active.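 The calls were made as follows: active = response above a set limit, near 3 SD of response in nonfluorescent compounds (cut at about 42% in these data); inactive = the rest.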 Many of the other results were omitted from the sample, so actives are more common in it than they were.
# Target: Beta-2 adrenergic receptor (Homo sapiens) (UniProt P07550)
# Assay: agonist-induced loss of surface beta2AR – cell-based, FAP fluorogen, flow cytometry, primary screen (AID 504454)
# Conditions: Am2.2-beta2AR cells, FAP receptor internalization, active compounds read high, concentration not given here
# Sequence of Beta-2 adrenergic receptor (Homo sapiens) (P07550 whole entry, looked up): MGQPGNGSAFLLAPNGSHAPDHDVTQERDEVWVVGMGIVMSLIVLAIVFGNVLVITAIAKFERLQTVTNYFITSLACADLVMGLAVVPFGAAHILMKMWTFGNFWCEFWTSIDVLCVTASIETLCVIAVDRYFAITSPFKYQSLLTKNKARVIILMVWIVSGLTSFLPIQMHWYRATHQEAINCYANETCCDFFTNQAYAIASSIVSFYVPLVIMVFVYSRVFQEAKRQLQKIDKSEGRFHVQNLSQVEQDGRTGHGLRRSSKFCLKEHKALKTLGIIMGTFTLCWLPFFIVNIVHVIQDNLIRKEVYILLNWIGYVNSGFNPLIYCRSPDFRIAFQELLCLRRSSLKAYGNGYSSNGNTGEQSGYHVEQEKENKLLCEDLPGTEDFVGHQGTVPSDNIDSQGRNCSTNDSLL
row,SMILES,response
1,O=C(COc1cccnc1[N+](=O)[O-])Nc1ccc(Cl)cc1F,-3.75% (inactive)
2,CCN(CC)Cc1csc2ccc(Br)cc12,5.63% (inactive)
3,COc1ccc(OC)c(NC(=O)c2sc3nc(C)cc(C)c3c2N)c1,72.5% (active)
4,CCCOc1ccc(C(=O)C(CCC(CNCC)C(=O)c2ccc(OCCC)cc2)CNCC)cc1 (centres undefined),46.1% (active)
5,CC(NC(=O)c1ccccc1)C(=O)Nc1ccccc1 (centres undefined),-0.42% (inactive)
6,O=C(NCCCn1ccnc1)C1CCCN(S(=O)(=O)c2cc(Cl)ccc2Cl)C1 (centres undefined),105% (active)
7,COc1ccc(NC(=O)CN(C)C(=O)c2cccc(S(=O)(=O)N3CCN(c4ccccc4)CC3)c2)cc1,6.13% (inactive)
8,COc1ccc(C2c3[nH]c4ccccc4c3CCN2CCCn2cccn2)cc1C (centres undefined),-1.99% (inactive)
9,CC(C)OC(=O)c1ccc(COc2ccc3ccc(=O)oc3c2)o1,-3.14% (inactive)
10,CC(C)CCNC(=O)c1ccc2c(Cl)c3c(nc2c1)CCC3,-1.39% (inactive)
11,O=[N+]([O-])c1ccc(NC(=S)N2CCN(c3ccccn3)CC2)cc1,-2.61% (inactive)
12,Nc1cc(N2CCCCCC2)c2nonc2c1[N+](=O)[O-],7.26% (inactive)
13,COc1cc(/C=C2\SC(=O)NC2=O)ccc1OCc1ccc(Cl)nc1,12.6% (inactive)
14,CCCCN=C1N/C(=C\c2ccco2)C(=O)N1c1ccccc1,0.77% (inactive)
15,Cc1nc2ccccc2c(C(=O)O)c1-c1ccccn1,5.02% (inactive)
16,CCOC(=O)c1c(-c2ccccc2)oc2ccc(OCC(=O)NN)cc12,27.5% (inactive)
17,CC(=O)Nc1ccc(NC(=O)COC(=O)c2ccccc2C(=O)c2ccccc2)cc1,-9.28% (inactive)
18,COc1ccc(S(=O)(=O)N2CCCC(C(=O)Nc3ccc(NC(=O)c4ccccn4)cc3)C2)cc1 (centres undefined),46.4% (active)
19,CCn1c(SCC(=O)NC2CC2)nnc1-c1ccccn1,-5.81% (inactive)
20,CC(=O)c1ccc(NC(=O)c2ccc3c(Cl)c4c(nc3c2)CCCC4)cc1,60.5% (active)
21,COc1ccc(OC)c(CCNC(=O)CCn2ccc3cc(S(=O)(=O)N4CCCC4)ccc32)c1,1.18% (inactive)
22,O=C(Cn1nc(Cc2cccnc2)c2ccccc2c1=O)NCC1CCCO1 (centres undefined),-13.8% (inactive)
23,CCCN(Cc1cc2cccc(C)c2[nH]c1=O)S(C)(=O)=O,9.7% (inactive)
24,O=C(/C=C/c1ccco1)NC(=S)Nc1ccccc1Br,12.9% (inactive)

row,SMILES,response
1,CC(=O)Nc1ccc(NC(=O)C(C)OC(=O)c2ccccc2C(=O)c2ccc(Cl)c([N+](=O)[O-])c2)cc1 (centres undefined),20.8% (inactive)
2,C/C(=N\N)c1c(-c2ccccc2)c2cc(Br)ccc2[nH]c1=O,-0.61% (inactive)
3,Brc1ccccc1CN1CCC(Cc2ccccc2)CC1,4.82% (inactive)
4,Cc1nnc(SCC(=O)N2c3ccccc3C(C)(c3ccc(Cl)cc3)CC2(C)C)s1 (centres undefined),5.93% (inactive)
5,COc1cc(/C=C2/C(=O)ON=C2C)ccc1OCc1cccc(F)c1,105% (active)
6,CSc1ccc(S(=O)(=O)NCC(=O)OCC(=O)NC2(C#N)CCCCC2)cc1[N+](=O)[O-],5.12% (inactive)
7,CCC(CC)NC(=O)/C=C/c1cccc([N+](=O)[O-])c1,-1.38% (inactive)
8,COCCNC(=O)C1CCN(S(=O)(=O)c2ccc3c(c2)OCCO3)CC1,-3.08% (inactive)
9,Cc1cc(C)cc(C(=O)N(CCc2ccccc2)C2=CC3CCC(C2)N3C)c1 (centres undefined),11.3% (inactive)
10,COC(=O)c1c(NC(=O)C2CC(C)=C(C)CC2C(=O)O)sc2c1CCCCC2 (centres undefined),4.27% (inactive)
11,CC(C)c1ccc(NC(=O)[C@@H](NC(=O)N2CC(=O)Nc3ccccc32)C(C)C)cc1,-13% (inactive)
12,COc1cc(O)c2c(=O)c3c(O)c(O)ccc3oc2c1OC,27.1% (inactive)
13,Cc1ccc(NC(=O)COc2ccc(/C=C3/NC(=O)NC3=O)cc2)cc1,7.62% (inactive)
14,COc1ccc(-n2c(=O)[nH]c3cc(C(=O)NCCc4ccc(OC)c(OC)c4)ccc3c2=O)c(OC)c1,2.93% (inactive)
15,NC(=O)C1CCN(C(=O)/C(=C/c2ccco2)NC(=O)c2ccccc2)CC1,1.8% (inactive)
16,CN1CCN(C(CNS(=O)(=O)c2cccs2)c2cccnc2)CC1 (centres undefined),-2.41% (inactive)
17,CCOC(=O)c1cnc(SCC(=O)Nc2ccccc2C(=O)OC)nc1N,2.55% (inactive)
18,C/C(CC1CC(C)(C)OC1=O)=N/Nc1nc(-c2ccccc2)cs1 (centres undefined),4.49% (inactive)
19,O=C(Nc1ccc(C(=O)NCc2ccccc2Cl)cc1)C1=CSCCO1,-0.39% (inactive)
20,CCc1ccccc1NC(=O)[C@@H]1CCC(=O)N1C1OC(=O)c2c1ccc(OC)c2OC (some centres undefined),11.2% (inactive)
21,COC(=O)N/N=C/c1cn(CCCOc2ccc(C)cc2)c2ccccc12,105% (active)
22,C#CCOCCOCCOCCNc1nc(N2CCN(C(=O)[C@H](CCCCN)n3cc(CCC(=O)O)nn3)CC2)nc(N2CCN(C(=O)[C@H](CCCCN)n3cc(CC(C)O)nn3)CC2)n1 (some centres undefined),0.88% (inactive)
23,COc1cccc2[nH]c(C(=O)NCCc3ccccc3)cc12,1.88% (inactive)
24,O=C1C(=O)N(CC2COc3ccccc3O2)c2ccccc21 (centres undefined),45.6% (active)

row,SMILES,response
1,Cc1nn(Cc2ccccc2)c(C)c1C(=O)N1CCN(CC(=O)Nc2ccccc2Cl)CC1,4.22% (inactive)
2,COCc1cc(C)nc2sc(C(=O)NC3CCCCC3)c(N)c12,-21.3% (inactive)
3,COc1ccc(CCNC(=O)C2CCN(c3nn4c(=O)cc(C)nc4s3)CC2)cc1OC,2.26% (inactive)
4,CCn1c(SCC(=O)NNC(=O)c2ccc(OC)cc2)nnc1C(C)C,76.2% (active)
5,C=CCNC(=O)COC(=O)c1ccccc1C(=O)N(C)C1CCCCC1,2.56% (inactive)
6,O=C1C2C3C=CC(C4CC34)C2C(=O)N1/N=C/c1ccc(-c2ccccc2[N+](=O)[O-])o1 (centres undefined),42.1% (active)
7,CCCCN(CC)C(=O)C1CCCN(S(=O)(=O)c2cccc3nsnc23)C1 (centres undefined),-4.41% (inactive)
8,CCOc1cc(/C=C2/N=C(c3ccc(C(C)(C)C)cc3)OC2=O)cc(Cl)c1OS(C)(=O)=O,-2.17% (inactive)
9,O=C(O)c1ccc(Cn2cnc3c(=S)nc[nH]c32)cc1,5.59% (inactive)
10,O=C(c1ccccc1)c1ccc2nc(N3CCCCC3)c3nncn3c2c1,-11.4% (inactive)
11,COc1ccc(OC(C)C(=O)Nc2cccnc2)cc1 (centres undefined),-1.88% (inactive)
12,CC(=O)Nc1ccc(N2C(=O)CC(Sc3nccc(C)n3)C2=O)cc1 (centres undefined),1.18% (inactive)
13,COc1cc2c(cc1OC)C(/C=C/c1ccco1)=NCC2,-9.05% (inactive)
14,COc1ccc(C2CC(c3cccs3)Nc3nnnn32)cc1 (centres undefined),12.6% (inactive)
15,Cc1ccc2[nH]c(=O)c(CN(C)S(=O)(=O)c3cccc4nonc34)cc2c1,-5.68% (inactive)
16,COc1ccc(OC)c(/C=N/NC(=O)CSc2nnc(C)n2-c2ccccc2)c1,8.61% (inactive)
17,Cc1ccc(CN2CCN(/N=C/c3cccnc3)CC2)c(C)c1,4.74% (inactive)
18,COc1ccc(N2C(=O)CC(Sc3n[nH]c(-c4ccc(C)cc4)n3)C2=O)cc1 (centres undefined),1.89% (inactive)
19,CS(=O)(=O)NCc1ccc(C(=O)NCc2ccccc2)cc1,-3.96% (inactive)
20,O=C(CN1CCN(c2cccc(Cl)c2)CC1)Nc1ccc(S(=O)(=O)N2CCOCC2)cc1,-2.92% (inactive)
21,Cc1ccc(Cl)cc1NC(=O)CN1CCN(S(=O)(=O)N2CCOCC2)CC1,81.7% (active)
22,COc1ccc(Cl)cc1N(CC(=O)N/N=C/c1ccc(OCC(N)=O)cc1)S(C)(=O)=O,-3.08% (inactive)
23,CN/C(=C\[N+](=O)[O-])NCCSCc1csc(CN(C)C)n1,-4.88% (inactive)
24,CC1=C(C)CC(C(=O)NNC(=O)c2ccccc2O)C(C(=O)O)C1 (centres undefined),-13% (inactive)

row,SMILES,response
1,Cc1nn(-c2ccccn2)c2c1C(c1ccncc1)C1=C(CC(C)(C)CC1=O)N2 (centres undefined),-12.9% (inactive)
2,CCCCNc1c(-c2cccc(Sc3ccc(OC)cc3)c2)nc2ccccn12,45% (active)
3,Cc1ccccc1OCCC(=O)OCC(=O)NCCc1ccc(S(N)(=O)=O)cc1,-1.82% (inactive)
4,CCCCNc1c(-c2ccc(OC)c(Sc3ccc(OC)cc3)c2)nc2ccc(Cl)cn12,23% (inactive)
5,C#CCOCCOCCOCCNc1nc(N2CCN(C(=O)CCCCCCCCCCNC(=O)[C@H](CCCCN)n3cc(C)nn3)CC2)nc(N2CCN(C(=O)CCCCCCCCCCNC(=O)[C@H](CO)n3cc(CCCSC)nn3)CC2)n1,77% (active)
6,CC/S(CC1CC1(Cl)Cl)=N\S(=O)(=O)c1ccc(C)cc1 (centres undefined),-2.93% (inactive)
7,CCOc1cc(C)c(S(=O)(=O)NCc2ccccn2)cc1C,-7.14% (inactive)
8,Cc1ccn2cc(-c3nonc3C)cc2c1,15.2% (inactive)
9,CCCOc1ccc(/C=N/NC(=O)C2CC2)c(OCCC)c1,-16.2% (inactive)
10,Cc1ccc(NC(=O)CN(C)C(=O)Cn2nnc(-c3ccccc3)n2)cc1,-5.12% (inactive)
11,COc1ccc(CS(=O)/C(Cl)=C(/Cl)C(=O)Nc2ccc(OC)nc2)cc1 (centres undefined),52.3% (active)
12,N#Cc1cccc(NC(=O)COC(=O)c2ccccc2C(=O)c2ccc(Cl)c([N+](=O)[O-])c2)c1,46.3% (active)
13,NC(N)=N/N=C/c1ccc(OCc2ccc(Cl)cc2Cl)cc1,59.6% (active)
14,CCN1CCC2(CC1)N=C(c1ccc(F)cc1)C(=S)N2C(=O)c1ccc(C)cc1,85.6% (active)
15,CC(C)CC(=O)NC(=S)NNC(=O)c1cccc([N+](=O)[O-])c1,-4.1% (inactive)
16,Cc1ccc(-c2nnc(SCC(=O)N/N=C/c3cccs3)n2-c2ccc(C)cc2)cc1,-11.9% (inactive)
17,COc1ccnc(Oc2ccccc2)c1-c1ncn[nH]1,1.34% (inactive)
18,Cc1ccc(Sc2cc(N3CCOCC3)nc(-c3ccccc3)n2)cc1,42.7% (active)
19,C=CCNC(=O)C1CC=CCC1C(=O)O (centres undefined),-0.29% (inactive)
20,COc1cc(C2C3=C(CCCC3=O)OC3=C2C(=O)CCC3)ccc1OCC(=O)Nc1ccccc1,3.2% (inactive)
21,CC(C)(C)NC(=O)CN(C(=O)c1ccc(Cl)nc1)c1cccc2ccccc12,1.65% (inactive)
22,CCN(CC)c1ccc(C(=O)OCC(=O)c2ccco2)cc1,4.24% (inactive)
